Experimental data as given in PubChem BioAssay (EPA / NIEHS).
Activity calls are given as the source filed them. The calls were made as follows: active = hit-call score of the fitted dose curve at least 0.9, where 1 is the maximum; inactive = score below 0.9.

What was measured:
[1] = target: Transcription factor E2F1 (Homo sapiens) (UniProt Q01094); experiment: ATG_E2F_CIS: Attagene CIS-FACTORIAL HepG2 Assay for human E2F Transcription Factor 1 (AID 2282935); conditions: HepG2 Attagene cis-reporter, E2F reporter RNA transcripts; actives raise or lower the signal
Outline: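 Gain or loss of reporter transcript, fitted against DMSO, reflects E2F1-driven transcription. Transiently transfected HepG2 dosed 24 h before RNA isolation. Quantified by fluorescent RT-PCR products separated by capillary electrophoresis.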

[2] = ATG_E_Box_CIS: Attagene CIS-FACTORIAL HepG2 Assay for human Enhancer Box (E-box) (AID 2282936); conditions: HepG2 E-box cis-reporter transcription, actives raise or lower the signal
Outline: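 E-box-driven reporter transcripts measured in transiently transfected HepG2 after 24 h exposure: RNA reverse-transcribed, PCR-amplified, fluorescently labelled, digested and resolved by capillary electrophoresis. Gain or loss relative to DMSO.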

[3] = ATG_M_61_CIS: Attagene CIS-FACTORIAL HepG2 Assay for M61 Transcription Factor (Internal Marker) (AID 2282937); conditions: HepG2 Attagene CIS-FACTORIAL M61 internal marker reporter; actives raise or lower the signal
Outline: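 HepG2 cells transiently transfected with multiplexed cis-promoter reporter units reporting endogenous transcription factor activity, measured 24 h after dosing. Reporter mRNA quantified by RT-PCR and capillary electrophoresis; bidirectional fit against DMSO baseline.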

[4] = ATG_EGR_CIS: Attagene CIS-FACTORIAL HepG2 Assay for human Early Growth Response 1 (EGR1) (AID 2282938); conditions: HepG2 Attagene CIS-FACTORIAL EGR reporter mRNA; actives raise or lower the signal
Outline: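 HepG2 cells transiently transfected with cis-element-driven multiplexed reporter units, dosed for 24 h. EGR1-element reporter mRNA quantified by RT-PCR, 6-FAM labelling, HpaI digestion and capillary electrophoresis; bidirectional fit versus DMSO.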

[5] = ATG_M_19_CIS: Attagene CIS-FACTORIAL HepG2 Assay for M19 Transcription Factor (Internal Marker) (AID 2282939); conditions: HepG2 Attagene CIS-FACTORIAL M19 internal marker reporter; actives raise or lower the signal
Outline: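 HepG2 cells transiently transfected with cis-regulated multiple reporter transcription units were dosed for 24 h; reporter mRNA was quantified by RT-PCR, 6-FAM primer-extension labelling, HpaI digestion and capillary electrophoresis, with bidirectional fitting against DMSO baseline.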

[6] = ATG_ERE_CIS: Attagene CIS-FACTORIAL HepG2 Assay for Estrogen Response Element (ERE) (AID 2282940); conditions: HepG2 ERE cis-reporter, Attagene RNA transcript; actives raise or lower the signal
Outline: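 HepG2 cells transiently transfected with cis-promoter-driven multiplexed reporter transcription units report endogenous TF activity. After 24 h compound exposure, reporter mRNA is quantified by RT-PCR with capillary electrophoresis fluorescence; bidirectional fitting versus DMSO baseline.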

[7] = ATG_Ets_CIS: Attagene CIS-FACTORIAL HepG2 Assay for human Erythroblast Transformation Specific (ETS) (AID 2282941); conditions: HepG2 ETS cis-reporter transcription, actives raise or lower the signal
Outline: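 Endogenous transcription factor activity read as reporter mRNA via RT-PCR and capillary electrophoresis, with gain or loss fitted bidirectionally against DMSO. Human HepG2 liver cells, transiently transfected CIS reporter constructs, 24 h exposure.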

[8] = target: Hepatocyte nuclear factor 3-beta (Homo sapiens) (UniProt Q9Y261); experiment: ATG_FoxA2_CIS: Attagene CIS-FACTORIAL HepG2 Assay for human Forkhead box A2 (FOXA2) (AID 2282942); conditions: HepG2 cis-reporter transcription factor activity, 24 h; actives raise or lower the signal
Outline: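 HepG2 transiently transfected with a multiplexed cis-promoter reporter library read endogenous FOXA2 activity. After 24 h compound exposure, reporter mRNA was quantified by RT-PCR, HpaI digestion and capillary electrophoresis. Bidirectional fit against DMSO.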

[9] = ATG_FoxO_CIS: Attagene CIS-FACTORIAL HepG2 Assay for human Forkhead box O (FoxO) (AID 2282943); conditions: HepG2 Attagene cis-reporter, FoxO element, mRNA; actives raise or lower the signal
Outline: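 Human hepatoma HepG2 cells carry transiently introduced reporter transcription units controlled by cis promoter elements. Chemical treatment lasted 24 h, and mRNA signal was compared with DMSO.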

[10] = ATG_GATA_CIS: Attagene CIS-FACTORIAL HepG2 Assay for human GATA Binding Protein (AID 2282944); conditions: HepG2 GATA cis-element reporter, Attagene multiplex mRNA; actives raise or lower the signal
Outline: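 HepG2 cells transiently transfected with multiplexed cis-element reporter units reflecting endogenous transcription factor activity; reporter mRNA measured after 24 h dosing by RT-PCR, 6-FAM labeling, HpaI digestion and capillary electrophoresis. Bidirectional fitting versus DMSO baseline.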

[11] = ATG_GLI_CIS: Attagene CIS-FACTORIAL HepG2 Assay for human Zinc Finger Protein GLI1 (AID 2282945); conditions: HepG2, Attagene cis-factorial reporter mRNA, GLI element; actives raise or lower the signal
Outline: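 Bidirectional curve fits relative to DMSO, using reporter mRNA levels from RT-PCR plus capillary electrophoresis. Cells were HepG2 transiently carrying cis-regulated reporter constructs, harvested 24 h after dosing.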

[12] = ATG_GRE_CIS: Attagene CIS-FACTORIAL HepG2 Assay for human Glucocorticoid Response Elements (GRE) (AID 2282947); conditions: HepG2 GRE cis-reporter, Attagene multiplex mRNA; actives raise or lower the signal
Outline: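 Reporter transcripts read by RT-PCR with capillary electrophoresis fluorescence after a 24 h chemical exposure of HepG2 cells transiently transfected with multiple cis-element reporter units. Gain or loss fitted against DMSO.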

[13] = ATG_ISRE_CIS: Attagene CIS-FACTORIAL HepG2 Assay for human Interferon Regulatory Factor 1 (IRF1) binding to an Interferon-Stimulated Response Element (ISRE) (AID 2282948); conditions: HepG2 ISRE cis-reporter (Attagene), mRNA transcription readout; actives raise or lower the signal
Outline: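 Endogenous transcription factor activity read as reporter transcript abundance via RT-PCR and capillary electrophoresis. HepG2 cells transiently transfected, 24 h chemical exposure. Gain or loss fitted against DMSO baseline.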

[14] = ATG_M_32_CIS: Attagene CIS-FACTORIAL HepG2 Assay for M32 Transcription Factor (Internal Marker) (AID 2282949); conditions: HepG2 Attagene cis-factorial M32 reporter, mRNA; actives raise or lower the signal;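 also: background control marker of the multiplexed CIS panel rather than a real target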
Outline: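 HepG2 transfectants (cis-regulated reporter transcription units) dosed 24 h. Reporter mRNA by RT-PCR plus CE, analysed as gain or loss relative to DMSO.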

[15] = ATG_M_06_CIS: Attagene CIS-FACTORIAL HepG2 Assay for M06 Transcription Factor (Internal Marker) (AID 2282950); conditions: HepG2 Attagene CIS-FACTORIAL M06 internal marker reporter; actives raise or lower the signal
Outline: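 HepG2 cells transiently transfected with cis-regulated multiple reporter transcription units were exposed to chemical for 24 h; reporter mRNA was quantified by RT-PCR, 6-FAM primer labelling, HpaI digestion and capillary electrophoresis, fitted bidirectionally against DMSO.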

[16] = target: Hypoxia-inducible factor 1-alpha (Homo sapiens) (UniProt Q16665); experiment: ATG_HIF1a_CIS: Attagene CIS-FACTORIAL HepG2 Assay for human Hypoxia Inducible Factor 1 (HIF1A) (AID 2282951); conditions: HepG2 Attagene cis-factorial HIF1a reporter transcription; actives raise or lower the signal
Outline: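 HepG2 cells transiently transfected with multiple cis-regulated reporter transcription units measure endogenous transcription factor activity. After 24 h exposure, reporter mRNA is quantified by RT-PCR with 6-FAM labelling, HpaI digestion and capillary electrophoresis. Bidirectional fitting against DMSO.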

[17] = target: Hepatocyte nuclear factor 6 (Homo sapiens) (UniProt Q9UBC0); experiment: ATG_HNF6_CIS: Attagene CIS-FACTORIAL HepG2 Assay for human Hepatocyte Nuclear Factor 6 (HNF6) (AID 2282952); conditions: HepG2 Attagene cis-factorial HNF6 reporter transcription; actives raise or lower the signal
Outline: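 First, HepG2 cells were transfected with the multiplexed cis reporter library and dosed with chemical for 24 h. Next, RNA was reverse-transcribed, PCR-amplified and fluorescently labelled. Finally, HpaI-digested fragments were read by capillary electrophoresis.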

[18] = ATG_MRE_CIS: Attagene CIS-FACTORIAL HepG2 Assay for human Metal Responsive Element (MRE) (AID 2282954); conditions: HepG2 MRE cis-reporter transcription, Attagene multiplex; actives raise or lower the signal
Outline: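 Endogenous MRE-dependent transcription read as reporter mRNA in transiently transfected human HepG2 cells at 24 h. RNA reverse-transcribed, PCR-amplified, labelled and resolved by capillary electrophoresis; gain or loss relative to DMSO.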

[19] = target: Heat shock factor protein 1 (Homo sapiens) (UniProt Q00613); experiment: ATG_HSE_CIS: Attagene CIS-FACTORIAL HepG2 Assay for human Heat Shock Transcription Factor 1 (HSE) (AID 2282953); conditions: HepG2 HSE cis-reporter, Attagene RNA transcription; actives raise or lower the signal
Outline: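 HepG2 cells transiently transfected with multiple reporter transcription units under cis-regulatory promoter control, measuring endogenous transcription factor activity. After 24 h chemical exposure, reporter mRNA quantified by RT-PCR, fluorescent labelling, HpaI digestion and capillary electrophoresis; bidirectional fit versus DMSO.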

[20] = target: Bile acid receptor (Homo sapiens) (UniProt Q96RI1); experiment: ATG_IR1_CIS: Attagene CIS-FACTORIAL HepG2 Assay for human Nuclear Receptor Subfamily 1 Group H Member 4 (NR1H4), IR1 submotif (AID 2282946); conditions: IR1 reporter transcription, actives raise or lower the signal
Outline: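 HepG2 cells transiently transfected with multiplexed cis-element reporter units read endogenous transcription factor activity. After 24 h compound exposure, reporter mRNA was quantified by RT-PCR, fluorescent labelling, HpaI digestion and capillary electrophoresis; bidirectional fitting versus DMSO baseline.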

Measured: outcome

Chain of Transcription factor E2F1 (Homo sapiens) (Q01094 whole entry, looked up): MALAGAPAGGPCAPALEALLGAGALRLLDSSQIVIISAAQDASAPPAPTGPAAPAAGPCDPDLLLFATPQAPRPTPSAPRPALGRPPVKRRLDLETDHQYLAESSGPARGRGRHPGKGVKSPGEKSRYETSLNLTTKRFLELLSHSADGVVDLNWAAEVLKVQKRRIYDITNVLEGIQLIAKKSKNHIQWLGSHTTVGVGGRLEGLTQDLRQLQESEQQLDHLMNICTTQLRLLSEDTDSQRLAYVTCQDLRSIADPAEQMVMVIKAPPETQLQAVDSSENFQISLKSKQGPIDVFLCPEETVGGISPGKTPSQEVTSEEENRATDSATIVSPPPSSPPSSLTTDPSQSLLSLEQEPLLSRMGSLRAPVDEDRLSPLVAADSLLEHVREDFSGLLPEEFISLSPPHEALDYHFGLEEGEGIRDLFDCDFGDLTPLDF
Chain of Hepatocyte nuclear factor 3-beta (Homo sapiens) (Q9Y261 whole entry, looked up): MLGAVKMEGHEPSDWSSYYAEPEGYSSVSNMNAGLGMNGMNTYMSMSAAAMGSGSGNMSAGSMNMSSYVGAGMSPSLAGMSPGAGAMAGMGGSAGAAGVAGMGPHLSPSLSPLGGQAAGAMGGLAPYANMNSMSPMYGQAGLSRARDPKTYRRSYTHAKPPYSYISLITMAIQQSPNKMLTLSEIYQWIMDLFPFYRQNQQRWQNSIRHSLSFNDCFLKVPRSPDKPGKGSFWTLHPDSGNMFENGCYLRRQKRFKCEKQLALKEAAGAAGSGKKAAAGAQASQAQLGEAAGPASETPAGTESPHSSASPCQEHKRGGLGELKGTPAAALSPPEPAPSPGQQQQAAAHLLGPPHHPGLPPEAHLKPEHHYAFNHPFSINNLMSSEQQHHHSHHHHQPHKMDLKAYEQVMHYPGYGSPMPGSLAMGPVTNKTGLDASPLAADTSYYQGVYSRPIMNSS
Chain of Heat shock factor protein 1 (Homo sapiens) (Q00613 whole entry, looked up): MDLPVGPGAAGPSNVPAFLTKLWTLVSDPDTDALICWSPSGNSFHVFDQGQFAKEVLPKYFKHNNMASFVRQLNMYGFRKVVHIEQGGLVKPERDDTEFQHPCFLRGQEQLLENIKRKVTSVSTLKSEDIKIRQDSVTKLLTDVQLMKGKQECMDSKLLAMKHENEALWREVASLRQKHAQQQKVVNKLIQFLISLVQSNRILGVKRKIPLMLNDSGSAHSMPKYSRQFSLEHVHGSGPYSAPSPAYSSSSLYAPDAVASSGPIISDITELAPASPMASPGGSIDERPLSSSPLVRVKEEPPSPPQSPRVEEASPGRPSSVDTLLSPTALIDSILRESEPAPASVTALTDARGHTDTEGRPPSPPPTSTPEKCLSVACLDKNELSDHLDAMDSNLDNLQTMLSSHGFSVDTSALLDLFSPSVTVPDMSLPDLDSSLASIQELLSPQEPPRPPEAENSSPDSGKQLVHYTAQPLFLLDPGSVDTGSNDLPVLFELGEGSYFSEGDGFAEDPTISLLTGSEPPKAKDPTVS
Chain of Hypoxia-inducible factor 1-alpha (Homo sapiens) (Q16665 whole entry, looked up): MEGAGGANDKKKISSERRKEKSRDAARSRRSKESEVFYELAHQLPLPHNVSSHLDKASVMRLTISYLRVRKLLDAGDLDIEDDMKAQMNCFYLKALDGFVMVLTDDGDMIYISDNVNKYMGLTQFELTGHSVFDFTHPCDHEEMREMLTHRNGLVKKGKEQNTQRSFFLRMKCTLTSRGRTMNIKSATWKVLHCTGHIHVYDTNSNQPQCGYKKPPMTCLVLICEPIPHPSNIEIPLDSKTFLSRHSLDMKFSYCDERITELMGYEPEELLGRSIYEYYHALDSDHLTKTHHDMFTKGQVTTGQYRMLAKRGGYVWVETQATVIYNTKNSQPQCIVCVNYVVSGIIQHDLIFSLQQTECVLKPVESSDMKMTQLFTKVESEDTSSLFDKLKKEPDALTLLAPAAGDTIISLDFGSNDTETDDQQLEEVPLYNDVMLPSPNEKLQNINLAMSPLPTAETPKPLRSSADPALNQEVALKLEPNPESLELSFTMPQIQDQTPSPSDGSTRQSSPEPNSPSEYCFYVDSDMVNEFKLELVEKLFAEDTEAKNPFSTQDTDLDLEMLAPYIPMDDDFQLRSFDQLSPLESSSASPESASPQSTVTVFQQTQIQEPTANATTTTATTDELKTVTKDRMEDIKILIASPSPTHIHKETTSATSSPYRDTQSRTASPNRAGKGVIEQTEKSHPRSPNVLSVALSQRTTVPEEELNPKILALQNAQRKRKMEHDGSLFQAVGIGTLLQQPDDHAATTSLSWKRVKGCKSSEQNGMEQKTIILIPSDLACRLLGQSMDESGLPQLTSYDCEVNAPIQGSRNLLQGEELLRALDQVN
Chain of Hepatocyte nuclear factor 6 (Homo sapiens) (Q9UBC0 whole entry, looked up, the tested form may be a part): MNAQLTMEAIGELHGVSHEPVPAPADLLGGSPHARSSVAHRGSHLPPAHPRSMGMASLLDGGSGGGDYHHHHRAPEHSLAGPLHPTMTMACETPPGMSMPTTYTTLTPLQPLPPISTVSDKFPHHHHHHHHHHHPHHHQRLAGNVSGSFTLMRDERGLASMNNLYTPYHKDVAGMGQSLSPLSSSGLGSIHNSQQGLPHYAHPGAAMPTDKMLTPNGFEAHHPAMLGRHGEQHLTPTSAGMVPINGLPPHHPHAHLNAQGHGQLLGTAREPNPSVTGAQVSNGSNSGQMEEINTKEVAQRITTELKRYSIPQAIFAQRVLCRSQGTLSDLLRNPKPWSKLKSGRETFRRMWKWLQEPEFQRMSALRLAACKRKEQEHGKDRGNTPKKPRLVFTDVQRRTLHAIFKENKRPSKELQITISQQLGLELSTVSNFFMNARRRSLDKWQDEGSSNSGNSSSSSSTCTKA
Chain of Bile acid receptor (Homo sapiens) (Q96RI1 whole entry, looked up): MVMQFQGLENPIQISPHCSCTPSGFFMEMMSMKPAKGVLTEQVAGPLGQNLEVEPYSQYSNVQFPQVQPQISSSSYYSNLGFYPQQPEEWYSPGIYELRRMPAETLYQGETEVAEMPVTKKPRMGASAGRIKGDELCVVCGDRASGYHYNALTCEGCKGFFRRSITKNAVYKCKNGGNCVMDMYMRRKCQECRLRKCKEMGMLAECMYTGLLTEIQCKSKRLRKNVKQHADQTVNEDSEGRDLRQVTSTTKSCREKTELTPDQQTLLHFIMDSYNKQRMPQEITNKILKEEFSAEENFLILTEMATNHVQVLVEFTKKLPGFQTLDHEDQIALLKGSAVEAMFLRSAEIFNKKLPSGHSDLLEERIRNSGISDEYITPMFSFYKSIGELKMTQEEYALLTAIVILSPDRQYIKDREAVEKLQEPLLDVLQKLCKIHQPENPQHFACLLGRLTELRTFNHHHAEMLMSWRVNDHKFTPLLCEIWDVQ

CC(C)(C)c1cccc(O)c1
inactive: [1] | [2] | [3] | [4] | [5] | [6] | [7] | [8] | [9] | [10] | [11] | [12] | [13] | [14] | [15] | [16] | [17] | [18]

C=C(C)C(=O)OCCC[Si](OC)(OC)OC
inactive: [1] | [2] | [3] | [4] | [5] | [6] | [7] | [8] | [9] | [10] | [11] | [13] | [15] | [16] | [17] | [19] | [18]

O=C(O)c1ccco1
inactive: [1] | [2] | [3] | [4] | [5] | [6] | [7] | [8] | [9] | [10] | [11] | [13] | [15] | [16] | [17] | [19] | [18]

CCCC(O)C(CC)CO (configuration not stated)
inactive: [1] | [2] | [3] | [4] | [5] | [6] | [7] | [8] | [9] | [10] | [11] | [14] | [15] | [16] | [17] | [19]

COC(=O)c1cccc(C(=O)OC)c1
inactive: [1] | [2] | [3] | [4] | [5] | [6] | [7] | [8] | [9] | [11] | [13] | [14] | [15] | [16] | [17] | [19] | [18]

C=C(C)C(=O)OCCC(C)OC(=O)C(=C)C (configuration not stated)
inactive: [1] | [2] | [3] | [4] | [5] | [6] | [7] | [8] | [9] | [10] | [11] | [13] | [15] | [16] | [17] | [19] | [18]

O=C(O)c1cccc(Cl)n1
inactive: [1] | [2] | [3] | [4] | [5] | [6] | [7] | [8] | [9] | [10] | [11] | [14] | [16] | [17] | [19] | [18]

CC(=O)Oc1c(C)c(C)c2c(c1C)CC[C@@](C)(CCC[C@H](C)CCC[C@H](C)CCCC(C)C)O2
inactive: [1] | [2] | [3] | [4] | [5] | [6] | [7] | [8] | [9] | [11] | [13] | [14] | [15] | [16] | [17] | [19] | [18]

CC(C)C(=O)OCC=Cc1ccccc1
inactive: [1] | [2] | [3] | [4] | [5] | [6] | [7] | [8] | [9] | [11] | [20] | [12] | [13] | [16] | [17] | [19] | [18]
